We go through 19 molecules from PubChem BioAssay (NCATS).

Results filed as inconclusive are left out. The source made the active and inactive calls. The call rests on the fitted dose curve; in most records, active means well fitted curve in the direction sought with a large enough effect; inconclusive means small, poorly fitted or top-dose-only effect, or another doubt; inactive means no such curve, though single readings can be large; an effect the other way counts as inactive or inconclusive.

For experiment [1], the target named is Voltage-gated inwardly rectifying potassium channel KCNH2 (Homo sapiens) (UniProt Q12809). Kind of experiment: qHTS Assay for Small Molecule Inhibitors of the Human hERG Channel Activity (AID 588834).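 Further: lower thallium flux fluorescence means stronger hERG block; nearly all actives have a fitted effect of over 50% in size.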 An outline of the steps: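 hERG-BacMam U2OS, 2000 cells/well; 0.7X FluxOR loading 1 hr RT dark; cpd ~10 min 37 °C; stim buffer; FDSS fluorescence 2 min @ 1 s; AC50 Hill fit.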
Chain of Voltage-gated inwardly rectifying potassium channel KCNH2 (Homo sapiens) (Q12809 whole entry, looked up): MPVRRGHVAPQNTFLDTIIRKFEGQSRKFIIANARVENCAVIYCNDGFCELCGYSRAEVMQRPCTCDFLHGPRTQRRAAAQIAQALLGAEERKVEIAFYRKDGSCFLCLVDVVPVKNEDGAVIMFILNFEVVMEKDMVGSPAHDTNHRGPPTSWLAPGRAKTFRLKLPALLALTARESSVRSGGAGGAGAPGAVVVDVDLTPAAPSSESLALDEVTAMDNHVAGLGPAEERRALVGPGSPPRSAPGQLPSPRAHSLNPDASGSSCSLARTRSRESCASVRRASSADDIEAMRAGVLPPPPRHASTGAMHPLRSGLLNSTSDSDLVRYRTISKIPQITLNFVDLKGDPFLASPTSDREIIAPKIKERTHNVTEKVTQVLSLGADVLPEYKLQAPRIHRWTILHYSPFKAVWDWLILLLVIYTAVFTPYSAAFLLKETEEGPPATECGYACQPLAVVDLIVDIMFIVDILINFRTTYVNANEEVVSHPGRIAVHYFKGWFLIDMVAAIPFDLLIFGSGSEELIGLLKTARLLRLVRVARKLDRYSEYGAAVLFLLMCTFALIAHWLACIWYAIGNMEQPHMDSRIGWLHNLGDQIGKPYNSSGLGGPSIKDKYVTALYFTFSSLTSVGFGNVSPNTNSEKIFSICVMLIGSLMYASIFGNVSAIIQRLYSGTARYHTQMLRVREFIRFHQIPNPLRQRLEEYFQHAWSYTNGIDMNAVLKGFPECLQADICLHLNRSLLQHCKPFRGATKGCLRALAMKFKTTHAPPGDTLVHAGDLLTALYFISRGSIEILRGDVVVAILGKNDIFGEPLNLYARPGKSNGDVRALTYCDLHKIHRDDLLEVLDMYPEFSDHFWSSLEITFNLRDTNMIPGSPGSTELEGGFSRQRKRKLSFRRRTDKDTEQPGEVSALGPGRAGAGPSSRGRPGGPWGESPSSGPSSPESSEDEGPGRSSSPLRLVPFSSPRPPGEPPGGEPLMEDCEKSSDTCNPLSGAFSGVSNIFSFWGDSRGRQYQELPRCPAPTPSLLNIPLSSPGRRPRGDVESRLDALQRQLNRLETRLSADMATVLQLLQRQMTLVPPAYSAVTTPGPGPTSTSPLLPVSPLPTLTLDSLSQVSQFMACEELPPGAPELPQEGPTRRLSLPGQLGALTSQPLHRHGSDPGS
Background: In qHTS, concentration-response curves come from the screen itself.

Experiment [2] deals with Luciferin 4-monooxygenase (Photinus pyralis) (UniProt P08659). Kind of experiment: Biochemical firefly luciferase enzyme assay for NPC (AID 624030). Further: nearly all actives have a fitted effect of over 70% in size. An outline of the steps: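 Counter-screen for direct inhibition of the luciferase enzyme by approved-drug library compounds, run at 10 nM enzyme in 50 mM Tris acetate (final). Luminescence was read within 5 min of enzyme-buffer addition and normalized to PTC124 versus DMSO (0%).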
Chain of Luciferin 4-monooxygenase (Photinus pyralis) (P08659 whole entry, looked up): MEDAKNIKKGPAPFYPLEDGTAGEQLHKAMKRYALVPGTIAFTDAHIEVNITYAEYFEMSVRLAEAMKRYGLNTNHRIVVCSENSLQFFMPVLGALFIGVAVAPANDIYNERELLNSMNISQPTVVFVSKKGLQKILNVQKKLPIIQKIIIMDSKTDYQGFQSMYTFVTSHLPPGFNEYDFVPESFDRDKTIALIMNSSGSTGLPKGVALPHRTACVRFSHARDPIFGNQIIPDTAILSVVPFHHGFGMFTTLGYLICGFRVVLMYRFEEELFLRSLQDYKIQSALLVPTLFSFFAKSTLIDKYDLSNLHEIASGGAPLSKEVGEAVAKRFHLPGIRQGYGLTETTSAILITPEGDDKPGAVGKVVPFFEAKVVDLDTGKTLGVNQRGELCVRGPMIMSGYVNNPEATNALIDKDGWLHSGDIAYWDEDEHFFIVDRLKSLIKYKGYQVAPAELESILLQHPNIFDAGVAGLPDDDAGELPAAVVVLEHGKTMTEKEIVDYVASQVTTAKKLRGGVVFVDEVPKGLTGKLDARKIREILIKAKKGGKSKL

The nature of experiment [3]: S16 Schwann cell viability assay (CellTiter-Glo assay) (AID 624031). Further: nearly all actives have a fitted effect of over 70% in size. An outline of the steps:
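Native S16 rat Schwann cells in DMEM/10% FBS without phenol red were incubated overnight, then exposed to compounds for 24 h at 37 °C/5% CO2. Viability was read as ATP luminescence (CellTiter-Glo), normalized to no-cell wells and DMSO (0%).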
A general note: Cellular ATP, detected with luciferase, serves as a proxy for viable cell number.

The nature of experiment [4]: S16 Schwann cell PMP22 intronic element firefly luciferase assay (AID 624032). Further: nearly all actives have a fitted effect of over 30% in size. An outline of the steps: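 Rat S16 Schwann cells stably carrying a PMP22 intronic element-driven Fluc reporter were seeded overnight, then exposed to compounds for 24 h at 37 °C. Luminescence was normalized to PTC124 (positive control) and DMSO (0% activity).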
Potency means the concentration at half of the fitted maximal effect.

With `CCC(=O)OCC(=O)[C@@]1(OC(=O)CC)[C@H](C)C[C@H]2[C@H]3[C@H]([C@@H](O)C[C@@]21C)[C@@]1(C)C=CC(=O)C=C1C[C@H]3Cl`, in experiment [1], the Potency entry was “inactive”.

As to `CCc1ccc2c(c1)N(CC(C)CN(C)C)c1ccccc1S2` (configuration not stated), the Potency in experiment [1] is 7.94 µM (active).

Take `CC(C(=O)O)c1ccc(N2Cc3ccccc3C2=O)cc1` (configuration not stated): the Potency result in experiment [1], in experiment [3] and in experiment [4] was “inactive” each time. Also, the Potency in experiment [2] was 0.181 µM (active).

Regarding `CCCCC(=O)O[C@]1(C(=O)CO)[C@H](C)C[C@H]2[C@@H]3CCC4=CC(=O)C=C[C@]4(C)[C@@]3(F)[C@@H](O)C[C@@]21C`, the Potency result in experiment [1], in experiment [2], in experiment [3] and in experiment [4] was “inactive” throughout.

Turning to `CN=C(NC#N)Nc1ccc(C2=NNC(=O)C[C@@H]2C)cc1`, the Potency result in experiment [1] was “inactive”.

As for `CC(C)N=c1cc2n(-c3ccc(Cl)cc3)c3ccccc3nc-2cc1Nc1ccc(Cl)cc1`, in experiment [1], the Potency is 7.08 µM (active). Further, the Potency entry in experiment [2] and in experiment [3] was “inactive” throughout.

`CC(=O)Oc1c(C)cc(OCC(O)CNC(C)C)c(C)c1C` (configuration not stated): the Potency entry in experiment [1], in experiment [2], in experiment [3] and in experiment [4] was “inactive” in each case.

Take `COc1cc(-c2ccc(-[n+]3nc(-c4ccccc4)nn3-c3ccc([N+](=O)[O-])cc3)c(OC)c2)ccc1-[n+]1nc(-c2ccccc2)nn1-c1ccc([N+](=O)[O-])cc1`: the Potency result in experiment [1] and in experiment [2] was “inactive” throughout.

As to `CCNC(=O)[C@@H]1CCCN1C(=O)[C@H](CCCN=C(N)N)NC(=O)[C@H](CC(C)C)NC(=O)[C@@H](Cc1c[nH]c2ccccc12)NC(=O)[C@H](Cc1ccc(O)cc1)NC(=O)[C@H](CO)NC(=O)[C@H](Cc1c[nH]c2ccccc12)NC(=O)[C@H](Cc1cnc[nH]1)NC(=O)[C@@H]1CCC(=O)N1`, the Potency in experiment [1] is 2.51 µM (active); in experiment [3], 6.42 µM (active); in experiment [4], 4.55 µM (active). In addition, the Potency entry in experiment [2] was “inactive”.

Turning to `CC(C)(C)C(=O)OCOC(=O)[C@@H]1N2C(=O)[C@@H](N=CN3CCCCCC3)[C@H]2SC1(C)C`, the Potency result in experiment [1], in experiment [2] and in experiment [3] was “inactive” each time.

On to `CC[N+](C)(C)Cc1ccccc1Br`, for which the Potency result in experiment [1], in experiment [2], in experiment [3] and in experiment [4] was “inactive” in each case.

Take `C[C@]12CCC(=O)C=C1CC[C@@H]1[C@@H]2[C@@H](O)C[C@@]2(C)[C@H]1CC[C@]2(O)C(=O)COP(=O)(O)O`: the Potency result in experiment [1], in experiment [2], in experiment [3] and in experiment [4] was “inactive” each time.

As for `NC1C2CN(c3nc4c(cc3F)c(=O)c(C(=O)O)cn4-c3ccc(F)cc3F)CC12` (configuration not stated), the Potency result in experiment [1], in experiment [2], in experiment [3] and in experiment [4] was “inactive” in each case.

For `C[C@]12O[C@H](C[C@]1(O)CO)n1c3ccccc3c3c4c(c5c6ccccc6n2c5c31)CNC4=O`, the Potency entry in experiment [1] and in experiment [2] was “inactive” each time. In addition, in experiment [3], the Potency was 10.2 µM (active).

Take `CCCCCCOc1ccc(C(=N)N(CCCC)CCCC)c2ccccc12`: the figures for the Potency in experiment [1], in experiment [3] and in experiment [4] were 2.24 µM (active), 16.1 µM (active) and 22.8 µM (active), respectively. Further, the Potency result in experiment [2] was “inactive”.

`COC(F)(F)C(Cl)Cl`: the Potency result in experiment [1], in experiment [2], in experiment [3] and in experiment [4] was “inactive” throughout.

Take `Cc1cc(C(=O)NNCc2ccccc2)no1`: the Potency entry in experiment [1], in experiment [2], in experiment [3] and in experiment [4] was “inactive” each time.

Regarding `O=C1CSC2(CCN(CCCN3c4ccccc4Sc4ccc(Cl)cc43)CC2)N1`, the Potency in experiment [1] is 7.08 µM (active); in experiment [3], 32.2 µM (active); in experiment [4] it was 32.2 µM (active). In addition, in experiment [2], the Potency result was “inactive”.

In the case of `Cc1c(C)c2c(c(C)c1O)CC[C@@](C)(CCC[C@@H](C)CCC[C@@H](C)CCCC(C)C)O2`, the Potency entry in experiment [1], in experiment [2], in experiment [3] and in experiment [4] was “inactive” throughout.
